Assay results reported in PubChem BioAssay (Tox21).
Activity calls are given as the source filed them. The call rests on the fitted dose curve; in most records, active means well fitted curve in the direction sought with a large enough effect in the repeat runs; inconclusive means weak or mixed curves; inactive means flat fitted curve, though single readings scatter.

Assay: qHTS assay to test for compound auto fluorescence at 460 nm (blue) in HepG2 cells (AID 720687)
Settings: autofluorescence 405/460 nm, 1 h; series mostly up to 91.3 µM
From the text: U.S. Tox21 Program National Center for Advancing Translational Sciences [NCATS] NIH Chemical Genomics Center [NCGC] U.S. Environmental Protection Agency [EPA] National Institutes of Environmental Health Sciences [NIEHS] National Toxicology Program [NTP] U.S. Food and Drug Administration [FDA] Tox21 Assay Overview: Compound auto fluorescence often interferes with screening of the compound library against various biological targets and signaling pathways. Some of these compounds may have fluorophoric properties. Such properties may interfere with the assay outputs resulting in false positives and/or negatives. To decrease such complications and ensure the compound activities are relevant in terms of biological response, the Tox21 10K compound library was screened for auto fluorescence. From the fluorophores used as reporter signals in our screening assays, the auto fluorescence equivalencies of compounds against three fluorophores have been evaluated: Triamterene, Fluorescein and Rose Bengal sodium for blue, green and red fluorescence, respectively. The fluorescence intensities were measured using Excitation/Emission wavelengths at 405/460nm, 485/535nm and 540/590nm for blue, green and red labels, respectively. This assay includes the blue fluorescence data.
Tox21 Assay Protocol Summary: 2,000 HepG2 cells in 5 uL of culture medium (MEM containing 10% FBS) per well were dispensed into black wall/clear bottom 1536-well plates using a Multidrop Combi Dispenser (ThermoFisher Scientific, Waltham, MA). The assay plates were incubated overnight at 37 C to allow cell attachment to the well bottom, followed by the transfer of 23 nL compound or DMSO vehicle by a pintool work station (Kalypsys , San Diego, CA). After the assay plates were incubated for 1 hr at 37 C and 5% CO2, fluorescence intensities in the assay plates were measured by an Envision (PerkinElmer, Shelton, CT) plate reader using three labels for measuring blue, green and red fluorescence at […] 460, 535 and 590 nm respectively.
On the % scale 0 is the no-effect control and ±100 the full control effect.

**Q.** With F[Si-2](F)(F)(F)(F)F as the molecule, how does the outcome read?
**A.** Its outcome is “inactive”.

**Q.** For CC(C)(C)NCCO, which outcome is on record?
**A.** The outcome was “inactive”.

**Q.** With CO[Si](CCCCl)(OC)OC as the molecule, how does the outcome read?
**A.** Its outcome is “inactive”.

**Q.** With Nc1ccnc(=O)[nH]1 as the molecule, how does the outcome read?
**A.** The outcome was “inactive”.

**Q.** With Cc1cccc(Nc2ccncc2S(=O)(=O)NC(=O)NC(C)C)c1 as the molecule, how does the fluorescence, % of fluorescent control read?
**A.** Its fluorescence, % of fluorescent control is -0.0073% [at 18.6 µM] (inactive).

**Q.** For COc1cc2c(Nc3ccc(Br)cc3F)ncnc2cc1OCC1CCN(C)CC1, which outcome is on record?
**A.** Its outcome is “inactive”.

**Q.** Which outcome does the source give for CN(C1CCCCC1)S(=O)(=O)c1ccccc1N here?
**A.** Its outcome is “inactive”.

**Q.** With C=C[C@@H](C)CCC=C(C)C as the molecule, how does the outcome read?
**A.** Its outcome is “inactive”.

**Q.** For O=C(Nc1cccc(C2=NCCN2)c1)Nc1cccc(C2=NCCN2)c1, which outcome is on record?
**A.** The outcome was “inactive”.

**Q.** Which outcome does the source give for CCOC(=O)OCC/C(SC(=O)OCC)=C(\C)N(C=O)Cc1cnc(C)nc1N here?
**A.** Its outcome is “inactive”.

**Q.** With O=S(=O)(O)CCO as the molecule, how does the outcome read?
**A.** The outcome was “inactive”.

**Q.** For C=CCOc1c(Br)cc(Br)cc1Br, which outcome is on record?
**A.** Its outcome is “inactive”.

**Q.** For OCCCCCCCl, which outcome is on record?
**A.** Its outcome is “inactive”.

**Q.** For N#CCCOCCOCCC#N, which outcome is on record?
**A.** The outcome was “inactive”.

**Q.** For Cc1ccccc1N1CCN(CCc2nnc3n2CCCC3)CC1, which outcome is on record?
**A.** Its outcome is “inactive”.

**Q.** For CCN(Cc1cccc(S(=O)(=O)O)c1)c1ccccc1, which outcome is on record?
**A.** The outcome was “inactive”.

**Q.** For CCCCC[Si](OCC)(OCC)OCC, which outcome is on record?
**A.** The outcome was “inactive”.

**Q.** With C=C(C)C(=O)OC as the molecule, how does the outcome read?
**A.** The outcome was “inactive”.

**Q.** With O=C1OC(=O)c2ccccc21 as the molecule, how does the outcome read?
**A.** The outcome was “inactive”.

**Q.** For FC(F)(F)c1ccc(Cl)cc1Cl, which outcome is on record?
**A.** Its outcome is “inactive”.

**Q.** Which outcome does the source give for CC(=O)Nc1ccc(C)cc1 here?
**A.** The outcome was “inactive”.

**Q.** For Cc1nc2ccccc2c(=O)o1, which outcome is on record?
**A.** Its outcome is “inactive”.

**Q.** For OC(CCN1CCCCC1)(c1ccccc1)c1ccccc1, which outcome is on record?
**A.** Its outcome is “inactive”.

**Q.** For Nc1ccc(S(=O)(=O)NC(=O)c2ccccc2)cc1, which fluorescence, % of fluorescent control is on record?
**A.** Its fluorescence, % of fluorescent control is -0.0228% [at 18.6 µM] (inactive).

**Q.** Which outcome does the source give for CCCCCCCCCCCCCC(=O)OC here?
**A.** Its outcome is “inactive”.

**Q.** Which outcome does the source give for NC(=O)NNC(N)=O here?
**A.** The outcome was “inactive”.

**Q.** With COc1cccc2sc(N)nc12 as the molecule, how does the outcome read?
**A.** The outcome was “inactive”.

**Q.** Which outcome does the source give for O=S1(=O)CCCC1 here?
**A.** Its outcome is “inactive”.

**Q.** For CNCc1ccccc1, which outcome is on record?
**A.** Its outcome is “inactive”.

**Q.** For CCC(C)(CCC(C)C)C(=O)[O-].CCC(C)(CCC(C)C)C(=O)[O-].[Zn+2] (stereo not given), which outcome is on record?
**A.** Its outcome is “inactive”.

**Q.** With NS(=O)(=O)c1cc2c(cc1Cl)NC(CC1CCCC1)NS2(=O)=O (stereo not given) as the molecule, how does the fluorescence, % of fluorescent control read?
**A.** The fluorescence, % of fluorescent control was 0.11% [at 18.6 µM] (inactive).

**Q.** Which outcome does the source give for CC(C)c1ccccc1O here?
**A.** Its outcome is “inactive”.

**Q.** With CCCCCCCCOC(C)=O as the molecule, how does the outcome read?
**A.** The outcome was “inactive”.

**Q.** Which outcome does the source give for OC[C@@H](O)[C@H](O)[C@@H](O)[C@@H](O)CO here?
**A.** Its outcome is “inactive”.

**Q.** With CCCCOC(=O)[C@@H](C)Oc1ccc(Oc2ccc(C(F)(F)F)cn2)cc1 as the molecule, how does the outcome read?
**A.** The outcome was “inactive”.

**Q.** With C1=CCC(c2ccccc2)CC1 (stereo not given) as the molecule, how does the outcome read?
**A.** Its outcome is “inactive”.

**Q.** For C=CCCCCCCCCCCC, which fluorescence, % of fluorescent control is on record?
**A.** Its fluorescence, % of fluorescent control is -0.017% [at 3.72 µM] (inactive).

**Q.** For CC(=O)N(CC(O)CO)c1c(I)c(C(=O)NCC(O)CO)c(I)c(C(=O)NCC(O)CO)c1I (stereo not given), which outcome is on record?
**A.** The outcome was “inactive”.

**Q.** For C[N+](C)(C)CC(O)CCl (stereo not given), which outcome is on record?
**A.** Its outcome is “inactive”.

**Q.** Which outcome does the source give for C/C=C(\C)C(=O)OCC/C=C\CC here?
**A.** Its outcome is “inactive”.
